Assay outcomes from PubChem BioAssay.
Sampled rows, rich in hits. Any-hit rate of the full collection: about 19%.
TDP1 cell noCPT – qHTS for Inhibitors of human tyrosyl-DNA phosphodiesterase 1 (TDP1): qHTS in cells in absence of CPT; DT40 Tdp1-/- hTDP1 cells, no CPT, ATP luminescence, 48 h; Potency, µM (highest dose often 46.2 µM), for inactives: at the highest dose activity change, negative = growth inhibition, usual class: inhibitors; 420,000 compounds, 15% hits; note: potency is the fitted concentration of half-maximal effect; nearly all actives have a fitted effect of over 55% in size
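Growth of hTDP1-complemented DT40 Tdp1-knockout cells is measured by ATP luminescence after at least 48 hr compound exposure at 37 °C, with DMSO substituting for the 20 nM CPT used in the parallel screen.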
ELG1 DNA repair – ELG1-dependent DNA repair inhibition; AID 504467; HEK293T ELG1-luciferase reporter, luminescence, 16 h; DNA damage induced by 5-fluorouridine; 330,000 compounds, 2.3% hits; Potency, µM (doses to about 46.1 µM), without a hit: top-dose activity change, negative = inhibition, hits mostly inhibitors; note: potency is the fitted concentration of half-maximal effect; nearly all actives have a fitted effect of over 55% in size
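Step one: seed 2,000 cells per well. Step two: pin-transfer compound or DMSO alongside 5-fluorouridine. Step three: incubate 16 hr, 37 °C, 5% CO2. Step four: add ONE-Glo, wait 30 min, read luminescence.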
HT1080 IDH1KD tx – HT-1080 IDH1 knockdown cell toxicity (counter line); Potency, µM (titrated, usually from 46.1 µM), without a hit: at the top dose activity, negative = toxicity, actives largely listed as cytotoxic; 360,000 compounds, 2% hits; HT-1080 IDH1 knockdown viability, ATP luminescence, 48 h;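 note: potency is the fitted concentration of half-maximal effect; 0% = DMSO wells and -100% = cell-free medium wells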
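Knockdown cells (IDH1KD HT-1080) received compounds 2 h after plating at 750 cells/well and were kept 48 h at 37 °C in 5% FBS RPMI. A CellTiter-Glo luminescence read gave % activity for curve fitting.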
HT1080-NT tox – kills 2HG-producing HT-1080-NT fibrosarcoma cells | AID 686970 | HT-1080-NT fibrosarcoma viability, CellTiter-Glo ATP luminescence, 48 h | Potency, µM (top dose mostly 46.1 µM), for the others: at the top dose activity, negative = less viability, hits mostly cytotoxic | 360,000 compounds, 1.6% hits;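 note: NT is the 2HG producing partner of a matched IDH1 knockdown line; potency is the fitted concentration of half-maximal effect; 0% = DMSO-treated cells and -100% = media-only wells without cells; nearly all actives have a fitted effect of over 55% in size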
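HT-1080-NT fibrosarcoma cells (2HG-overproducing), 750 cells/well in RPMI with 5% FBS, dosed after 2 h and incubated 48 h at 37C. CellTiter-Glo luminescence normalized to DMSO and no-cell wells; concentration-response curves fitted and classed.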
IL-1B inflam inh – inhibitors of inflammasome signaling (IL-1 beta secretion) | THP-1 LPS/ATP IL-1B secretion, AlphaLISA, 16 h; hits give low values | activity change, % at 57.5 µM | 360,000 compounds, 4.7% hits | AID 743279; in the data active = activity change below about -50%; inconclusive = mostly about -30% to -49%
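Secreted IL-1B measured by AlphaLISA bead assay after 16 h compound exposure of THP-1 cells; compounds (final up to 57.5 uM) added 1 h before LPS (250 ng/mL) and ATP (1.25 mM) stimulation; lower signal means less secretion.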
TDP1 cell CPT – DT40-hTDP1 cell growth loss with CPT; chicken DT40 Tdp1-/-;hTDP1 cells + 20 nM CPT, ATP luminescence, 48 h; Potency, µM (highest dose often 46.2 µM), without a hit: at the top dose activity change, negative = growth inhibition, hits mostly inhibitors; 420,000 compounds, 12% hits; AID 686979; note: potency is the fitted concentration of half-maximal effect; nearly all actives have a fitted effect of over 55% in size
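Chicken DT40 Tdp1-/- cells stably complemented with human TDP1 were seeded at 400 cells/well in medium containing 20 nM camptothecin, exposed to pin-transferred compounds, and grown at 37 °C for at least 48 hr. Viability was read as ATP luminescence.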
ELG1 FLuc counter – luciferase inhibition in cell-free luciferin readout for ELG1 hits; shares compounds with ELG1 DNA repair; cell-free firefly luciferase luminescence counter-screen, ViewLux; Potency, µM (doses to about 46.1 µM), without a hit: at the highest dose activity change, negative = inhibition, most hits filed as inhibitors; 350 compounds, 3% hits; note: potency is the fitted concentration of half-maximal effect
ELG1 Luc conf – confirmation of human ELG1-dependent DNA repair inhibitors; shares compounds with ELG1 DNA repair; 670 compounds, 68% hits; HEK293T ELG1-luciferase levels, luminescence; cells co-treated with 5-fluorouridine; Potency, µM (highest dose often 46.1 µM), for inactives: top-dose activity change, negative = inhibition, most hits filed as inhibitors; note: potency is the fitted concentration of half-maximal effect; nearly all actives have a fitted effect of over 55% in size
ELG1 MMS Luc – inhibits ELG1-dependent repair under MMS stimulation in HEK293T cells | Potency, µM (series often up to 46.1 µM), for inactives: top-dose activity change, negative = inhibition, actives largely listed as inhibitors | AID 624249 | 670 compounds, 53% hits | shares compounds with ELG1 DNA repair | HEK293T luciferase-tagged ELG1 level, MMS stimulated; note: potency is the fitted concentration of half-maximal effect; nearly all actives have a fitted effect of over 60% in size
ELG1 5-FU – confirmation of ELG1 repair inhibitors: viability with 5FU | 670 tested, under 10 active | cell viability with 5-FU, ELG1-dependent repair | shares compounds with ELG1 DNA repair | Potency, µM (titrated, usually from 46.1 µM), for the others: top-dose activity change, negative = viability loss, actives largely listed as cytotoxic | AID 624250;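 note: ELG1-luc HEK293T cells cotreated with 5-fluorouridine at 10 µM final; potency is the fitted concentration of half-maximal effect; viability measured 16 h after compound addition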
ELG1 MMS viab – confirmation of ELG1 repair inhibitors: viability with MMS; shares compounds with ELG1 DNA repair; Cell viability with MMS, ELG1-dependent DNA repair; Potency, µM (doses to about 46.1 µM), for the others: at the highest dose activity change, negative = viability loss, hits mostly cytotoxic; 670 compounds, 33% hits; AID 624251;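 note: ELG1-luc HEK293T cells co-treated with 10 µM MMS; potency is the fitted concentration of half-maximal effect; viability read 16 h after compound addition; nearly all actives have a fitted effect of over 60% in size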
ELG1 unstim viab – counter-screen for ELG1 repair inhibitors: unstimulated cell viability; shares compounds with ELG1 DNA repair; cell viability counter-screen, unstimulated, luminescence; Potency, µM (top dose mostly 45.9 µM), for inactives: top-dose activity change, negative = loss of viability, most hits filed as cytotoxic; 900 compounds, 8% hits; AID 624252;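 note: potency is the fitted concentration of half-maximal effect; compound exposure lasted 16 hours before reading; nearly all actives have a fitted effect of over 55% in size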
FLuc biochem – counter-screen for ELG1 repair inhibitors: firefly luciferase inhibition; Potency, µM (titrated, usually from 57.5 µM), without a hit: top-dose activity, negative = inhibition, hits mostly inhibitors; purified firefly luciferase, luminescence counter-screen; 350 compounds, 10% hits; shares compounds with ELG1 DNA repair; note: potency is the fitted concentration of half-maximal effect
The depositor's hits bear a star. Unless noted, calls come from the whole dose curve; as a rule, active = well fitted curve in the direction sought with a large enough effect; inconclusive = small, poorly fitted or top-dose-only effect, or another doubt; inactive = no such curve, though single readings can be large; an effect the other way counts as inactive or inconclusive. Unless noted, % is set by controls: 0 for no effect and ±100 for the full control effect.

`COc1ccc(-c2cc(C(F)F)n3ncc(C(=O)Nc4cccc(S(=O)(=O)N5CCOCC5)c4)c3n2)cc1` gave TDP1 cell noCPT inconclusive, ELG1 DNA repair 3.7µM*, HT1080 IDH1KD tx 27%, HT1080-NT tox 1%, IL-1B inflam inh 3, TDP1 cell CPT -6%, ELG1 Luc conf inconclusive, ELG1 MMS Luc 22%, ELG1 5-FU 12%, ELG1 MMS viab -5% and ELG1 unstim viab -13%.
O=[N+]([O-])c1ccc(N2CCN(c3ccccc3)CC2)nc1 was read as TDP1 cell noCPT -8%, ELG1 DNA repair inconclusive, HT1080 IDH1KD tx 16%, HT1080-NT tox 20%, IL-1B inflam inh -5 and TDP1 cell CPT 1%.
`COc1ccc(CNC(=O)C2(C)Cc3c(-c4ccc(N(C)C)cc4)ccnc3O2)cc1OC` (stereo not given) gave TDP1 cell noCPT inconclusive, HT1080 IDH1KD tx -7%, HT1080-NT tox -1%, IL-1B inflam inh 24 and TDP1 cell CPT inconclusive.
O=C1CCc2cc(NS(=O)(=O)c3ccccc3)cc3c2N1CCC3 was read as TDP1 cell noCPT inconclusive, ELG1 DNA repair inconclusive, HT1080 IDH1KD tx -1%, HT1080-NT tox -10%, IL-1B inflam inh 23, TDP1 cell CPT inconclusive, ELG1 FLuc counter 14%, ELG1 unstim viab 6% and FLuc biochem 0%.
Screening COc1ccc(C(O)c2nc3ccccc3s2)cc1 (stereo not given) returned ELG1 DNA repair 13%.
For COc1cc(C(=O)Nc2ccccc2NC(=O)c2cc(OC)c(OC)c(OC)c2)cc(OC)c1OC the results were TDP1 cell noCPT -9%, ELG1 DNA repair 3.3µM*, HT1080 IDH1KD tx -2%, HT1080-NT tox 12%, IL-1B inflam inh 20, TDP1 cell CPT 3%, ELG1 Luc conf 3.1µM*, ELG1 MMS Luc 0%, ELG1 5-FU inconclusive, ELG1 MMS viab 10% and ELG1 unstim viab inconclusive.
For CC1(C)Cc2c(C#N)c(SCCOc3ccccc3)nc(N3CCOCC3)c2CO1 the results were TDP1 cell noCPT inconclusive, ELG1 DNA repair 2.5µM*, HT1080 IDH1KD tx -11%, HT1080-NT tox -18%, IL-1B inflam inh 58, TDP1 cell CPT inconclusive, ELG1 Luc conf 3.5µM*, ELG1 MMS Luc inconclusive, ELG1 5-FU inconclusive, ELG1 MMS viab -9% and ELG1 unstim viab inconclusive.
Screening COc1cc2ncnc(Nc3cccc(Cl)c3)c2cc1OC returned TDP1 cell noCPT 13µM*, TDP1 cell CPT 18µM*, ELG1 Luc conf 6.3µM*, ELG1 MMS Luc 7.1µM*, ELG1 5-FU 25µM*, ELG1 MMS viab 18µM* and ELG1 unstim viab 18µM*.
COc1ccc(C(=O)c2ccccc2)c2c(O)ccc(C(=O)c3ccccc3)c12 was read as TDP1 cell noCPT 16µM*, ELG1 DNA repair inconclusive, HT1080 IDH1KD tx -28%, HT1080-NT tox -17%, IL-1B inflam inh 0, TDP1 cell CPT inconclusive, ELG1 Luc conf 5µM*, ELG1 MMS Luc 1.6µM*, ELG1 5-FU -3%, ELG1 MMS viab 2.2µM* and ELG1 unstim viab inconclusive.
Screening CCc1ccc(-c2cc(C)no2)cc1S(=O)(=O)N1CCOc2ccccc21 returned TDP1 cell noCPT inconclusive, ELG1 DNA repair inconclusive, HT1080 IDH1KD tx inconclusive, HT1080-NT tox inconclusive, IL-1B inflam inh -5 and TDP1 cell CPT inconclusive.
For COc1cc(/C=N/NC(=O)c2c(C)nnn2-c2nonc2N)ccc1O the results were TDP1 cell noCPT -9%, ELG1 DNA repair 2%, HT1080 IDH1KD tx -24%, HT1080-NT tox inconclusive, IL-1B inflam inh -1 and TDP1 cell CPT 4%.
Screening COc1cccc(C(=O)COC(=O)CCCC(=O)NC2CCCCC2)c1 returned TDP1 cell noCPT -10%, ELG1 DNA repair -3%, HT1080 IDH1KD tx 10%, HT1080-NT tox 2%, IL-1B inflam inh 12 and TDP1 cell CPT 0%.
For Cn1cccc1C(=O)OCC(=O)Nc1ccc2c(c1)OCCO2 the results were TDP1 cell noCPT -28%, ELG1 DNA repair inconclusive, HT1080 IDH1KD tx 13%, HT1080-NT tox 13%, IL-1B inflam inh -11, TDP1 cell CPT 1%, ELG1 FLuc counter 3%, ELG1 unstim viab inconclusive and FLuc biochem 2.1µM*.
For CCOC(=O)Cn1c(-c2cccs2)cc2cc(Cl)ccc21 the results were TDP1 cell noCPT -28% and TDP1 cell CPT -22%.
